Drawing on PubChem BioAssay (EPA / NIEHS), this text covers outcome and AC50 for 13 compounds.

Several values for one entry are separate records, joined by “and”; a condition that tells them apart may be missing. Equal entries are not always repeated. Results filed as inconclusive are left out. Activity calls are given as the source filed them. How the source made its calls: active means hit-call score of the fitted dose curve at least 0.9, where 1 is the maximum; inconclusive means response in the unintended direction; inactive means score below 0.9.

rat CYP2D2, Cyp2d26 (gene 25053), sequence (P10634 whole entry, looked up): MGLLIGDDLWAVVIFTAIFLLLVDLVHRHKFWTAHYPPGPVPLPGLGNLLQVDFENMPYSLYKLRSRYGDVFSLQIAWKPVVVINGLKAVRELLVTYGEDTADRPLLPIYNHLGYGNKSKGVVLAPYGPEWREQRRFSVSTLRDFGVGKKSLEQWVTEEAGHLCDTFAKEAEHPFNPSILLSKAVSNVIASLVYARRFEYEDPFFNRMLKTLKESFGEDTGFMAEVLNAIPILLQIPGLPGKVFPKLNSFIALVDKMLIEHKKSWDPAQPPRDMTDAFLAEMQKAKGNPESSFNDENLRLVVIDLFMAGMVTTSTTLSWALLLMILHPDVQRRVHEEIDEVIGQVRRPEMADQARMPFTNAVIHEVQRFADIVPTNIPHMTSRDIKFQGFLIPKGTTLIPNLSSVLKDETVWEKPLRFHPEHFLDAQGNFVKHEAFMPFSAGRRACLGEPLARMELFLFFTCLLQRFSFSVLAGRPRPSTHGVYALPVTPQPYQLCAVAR

This experiment concerns the target rat CYP2D2, Cyp2d26 (gene 25053) (UniProt P10634). Briefly: NVS_ADME_rCYP2D2: NovaScreen (NVS) CYP450-related Enzyme Activity (ADME) Assay for rat CYP2D2 (AID 2283124). The procedure:
NVS_ADME_rCYP2D2 is a biochemical, single-readout assay that uses extracted gene-proteins in a cell-free assay. Measurements were taken 0.75 hour after chemical dosing in a 96-well plate.NVS_ADME_rCYP2D2 is one of one assay component(s) measured or calculated from the NVS_ADME_rCYP2D2 assay. It is designed to make measurements of enzyme activity, a form of enzyme reporter, as detected with fluorescence intensity signals by Fluorescence technology.Data from the assay component NVS_ADME_rCYP2D2 was analyzed into 1 assay endpoint. This assay endpoint, NVS_ADME_rCYP2D2, was analyzed in the positive analysis fitting direction relative to Acetonitrile as the negative control and baseline of activity. Using a type of enzyme reporter, loss-of-signal activity can be used to understand changes in the enzymatic activity as they relate to the gene Cyp2d2. Furthermore, this assay endpoint can be referred to as a primary readout, because this assay has produced multiple assay endpoints where this one serves a enzymatic activity function. To generalize the intended target to other relatable targets, this assay endpoint is annotated to the cyp intended target family, where the subfamily is xenobiotic metabolism.
Binding assays used specific radioligands (tritiated, iodinated) with non-radioactive competitive displacement ligands in agonist or antagonist protocols (as indicated) and various reference compounds and inhibitors to titrate specific binding to receptors and transporters. Most enzyme assays (CYPs, kinases, phosphatases, proteases, HDACs) used recombinant protein and specific substrates (fluorescence mostly, some colorimetric and radioactive) and inhibitors, followed by a biochemical separation of substrate and product. All assays for the biochemical HTS were initially run in duplicate at a single concentration (10 uM for CYP450 assays and 25 uM for all others). Assay-chemical combinations meeting a pre-defined threshold (e.g., 30% inhibition and other criteria defined below) were then run in singleton concentration-response format with maximum concentration of 20 uM for CYPs and 50 uM for all others. Each assay was run with positive and negative controls, and concurrent controls on every plate. The follow-up (secondary) screen tested active chemical-pairs in concentration series, as well as a few additional assays not tested in the primary screen, some selected negative inactives, and several cases re-run in the concentration series for confirmatory purposes.
For `CCOC(=O)CC(SP(=O)(OC)OC)C(=O)OCC` (stereo not drawn), the compound was called inactive.

Regarding `CCOP(=S)(OCC)Oc1ccc2c(C)c(Cl)c(=O)oc2c1`, the compound was classed as inactive. As to `CCOP(=S)(OCC)Oc1ccc([N+](=O)[O-])cc1`, the outcome was inactive.

Consider `CC(C)=CC1C(C(=O)OCN2C(=O)C3=C(CCCC3)C2=O)C1(C)C` (stereo not drawn), for which the AC50 is 10 µM (active). Same read-out and setting: the figure for `CCCOCC(=Nc1ccc(Cl)cc1C(F)(F)F)n1ccnc1` is 3.2 µM (active).

For `CC[C@H](C)[C@H]1O[C@]2(C=C[C@@H]1C)C[C@@H]1C[C@@H](C/C=C(\C)[C@@H](O[C@H]3C[C@H](OC)[C@@H](O[C@H]4C[C@H](OC)[C@@H](NC)[C@H](C)O4)[C@H](C)O3)[C@@H](C)/C=C/C=C3\CO[C@@H]4[C@H](O)C(C)=C[C@@H](C(=O)O1)[C@]34O)O2`, the AC50 was 3.96 µM (active). With `CCCSP(=O)(OCC)Oc1ccc(Br)cc1Cl` (stereo not drawn), the AC50 is 8.58 µM (active).

As to `CCOP(=O)(NC(C)C)Oc1ccc(SC)c(C)c1` (stereo not drawn), the AC50 is 5.06 µM (active). The same measure, in the same setting: the figure for `C[Si](Cn1cncn1)(c1ccc(F)cc1)c1ccc(F)cc1` is 1.87 µM (active); for `CC(C1CC1)C(O)(Cn1cncn1)c1ccc(Cl)cc1` (stereo not drawn) it is 3.14 µM (active) and 4.54 µM (active). On to `CNc1cnn(-c2cccc(C(F)(F)F)c2)c(=O)c1Cl`, for which the call was inactive. `FC(F)C(F)(F)OCC(Cn1cncn1)c1ccc(Cl)cc1Cl` (stereo not drawn): the AC50 is 5.52 µM (active). Take `CCCCOC(=O)[C@@H](C)Oc1ccc(Oc2ccc(C#N)cc2F)cc1`: the AC50 is 12.1 µM (active).
